Measurements from article PMC5515408, “Sequence-specific DNA binding by MYC/MAX to low-affinity non-E-box motifs”.
The full ranking holds about 5,000 sequences; the median of “log2 normalized fluorescence” is about 0.089, and the highest 2% start at about 0.81. Only a selection was taken, and the highest values are over-represented in it overall.

Molecular target: MYC (p64);MAX (p21), in MYC:MAX (human;human, UniProt P01106-1;P61244-2 1-439;1-151, |)
Assay: protein-binding microarray (anti-MAX antibody); PBM: 15 mM Tris-HCl pH 7.5, 100 mM KCl, 0.075% NP40, 7.5 mM beta-mercaptoethanol, 375 ng/ul BSA, 8 ng/ul poly(dA-dT):(dA-dT), 550 ng complex, 60 min, room tempe; high values mean tight binding
Conditions: protein: recombinant;recombinant; tags: 6xHis;6xHis; copies: 1;1; label: 3' end of printed strand (linker) attached to glass slide; dsDNA, one strand shown
Procedure, shortened: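 Binding is reported as log2 normalized fluorescence. Recombinant His-tagged human MYC:MAX or MAX:MAX dimers expressed in E. coli (550 ng) were incubated with a custom Agilent glass array for 60 min at room temperature in Tris-KCl buffer, pH 7.5, containing NP40, BSA and poly(dA-dT) competitor. The array carried ~5000 unique 12-nt sequences, each spotted in triplicate and made double-stranded by primer extension, and bound protein was detected with anti-MAX and secondary antibodies and scanned at 543 nm.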

MYC (p64);MAX (p21), in MYC:MAX, sequence (P01106 16-454, chain 1 of 2): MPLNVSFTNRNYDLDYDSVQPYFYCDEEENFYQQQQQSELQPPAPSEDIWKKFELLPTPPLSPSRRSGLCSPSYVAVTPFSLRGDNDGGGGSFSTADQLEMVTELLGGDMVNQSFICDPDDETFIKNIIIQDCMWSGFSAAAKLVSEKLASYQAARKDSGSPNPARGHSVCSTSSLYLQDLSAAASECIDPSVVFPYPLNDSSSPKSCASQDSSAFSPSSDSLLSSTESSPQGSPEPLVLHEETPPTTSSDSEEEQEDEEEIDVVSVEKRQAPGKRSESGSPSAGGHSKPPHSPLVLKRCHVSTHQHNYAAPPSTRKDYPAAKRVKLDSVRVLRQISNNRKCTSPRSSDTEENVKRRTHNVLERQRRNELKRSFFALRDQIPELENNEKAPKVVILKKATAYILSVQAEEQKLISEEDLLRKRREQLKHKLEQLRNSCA
MYC (p64);MAX (p21), in MYC:MAX, sequence (P61244 other isoform, or with tags, fused parts or gaps |, chain 2 of 2): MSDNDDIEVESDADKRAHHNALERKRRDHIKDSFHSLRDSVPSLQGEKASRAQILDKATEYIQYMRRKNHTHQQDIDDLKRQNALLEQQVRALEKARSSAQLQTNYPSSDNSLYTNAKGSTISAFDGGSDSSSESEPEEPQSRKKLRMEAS

Sequence	binding signal
CCGGCTGAATCAAAGTATTAATAGCTAAGATTACTATATCGACG	-0.00984 log2 normalized fluorescence
CCGGCTACTATGCCATGTTAATAGCTAAGATTACTATATCGACG	0.159 log2 normalized fluorescence
CCGGCTGTCACGTGGTATTAATAGCTAAGATTACTATATCGACG	0.706 log2 normalized fluorescence
CCGGCCCACACGTGGTATTAATAGCTAAGATTACTATATCGACG	0.945 log2 normalized fluorescence
CCGGCTGACTGTGAGTATTAATAGCTAAGATTACTATATCGACG	0.00564 log2 normalized fluorescence
CCGGCTGAAGAGGGGTATTAATAGCTAAGATTACTATATCGACG	0.288 log2 normalized fluorescence
CCGGCTAACACGTGCTTTTAATAGCTAAGATTACTATATCGACG	0.969 log2 normalized fluorescence
CCGGCTGAAACAACGTATTAATAGCTAAGATTACTATATCGACG	0.159 log2 normalized fluorescence
CCGGCTGACACGTGCCCTTAATAGCTAAGATTACTATATCGACG	0.7 log2 normalized fluorescence
CCGGCCGACGCGTGGTATTAATAGCTAAGATTACTATATCGACG	0.626 log2 normalized fluorescence
CCGGCACCCACGTGGTATTAATAGCTAAGATTACTATATCGACG	0.845 log2 normalized fluorescence
CCGGCTGATATGACGTATTAATAGCTAAGATTACTATATCGACG	0.0181 log2 normalized fluorescence
CCGGCTGAACGTGTGTATTAATAGCTAAGATTACTATATCGACG	0.493 log2 normalized fluorescence
CCGGCTAACACGTGGTTTTAATAGCTAAGATTACTATATCGACG	1.01 log2 normalized fluorescence
CCGGCTGATTACGAGTATTAATAGCTAAGATTACTATATCGACG	0.0125 log2 normalized fluorescence
CCGGCACTCACGTGGTATTAATAGCTAAGATTACTATATCGACG	0.862 log2 normalized fluorescence
CCGGCTGACGGCAGGTATTAATAGCTAAGATTACTATATCGACG	-0.00507 log2 normalized fluorescence
CCGGCTGACACGTGACGTTAATAGCTAAGATTACTATATCGACG	0.654 log2 normalized fluorescence
CCGGCTAACACGCGGTATTAATAGCTAAGATTACTATATCGACG	0.819 log2 normalized fluorescence
CCGGCTGTCCCCTGGTATTAATAGCTAAGATTACTATATCGACG	-0.00889 log2 normalized fluorescence

Sequence	binding signal
CCGGCTGATACGTGGTATTAATAGCTAAGATTACTATATCGACG	0.341 log2 normalized fluorescence
CCGGCTGACCCGTGGTTTTAATAGCTAAGATTACTATATCGACG	0.466 log2 normalized fluorescence
CCGGCCTCCACGTGGTATTAATAGCTAAGATTACTATATCGACG	0.737 log2 normalized fluorescence
CCGGCAGACATGTGGTGTTAATAGCTAAGATTACTATATCGACG	0.734 log2 normalized fluorescence
CCGGCTGGAACGTGGTATTAATAGCTAAGATTACTATATCGACG	0.66 log2 normalized fluorescence
CCGGCTGGCACCTGGCATTAATAGCTAAGATTACTATATCGACG	0.319 log2 normalized fluorescence
CCGGCGGACCCGTGGTATTAATAGCTAAGATTACTATATCGACG	0.439 log2 normalized fluorescence
CCGGCTGACCGTAAGTATTAATAGCTAAGATTACTATATCGACG	0.214 log2 normalized fluorescence
CCGGCTGAAGATGTGTATTAATAGCTAAGATTACTATATCGACG	0.0913 log2 normalized fluorescence
CCGGCTATAACGTGGTATTAATAGCTAAGATTACTATATCGACG	0.627 log2 normalized fluorescence
CCGGCCGCGACGTGGTATTAATAGCTAAGATTACTATATCGACG	0.471 log2 normalized fluorescence
CCGGCTGACACGTGTGATTAATAGCTAAGATTACTATATCGACG	0.872 log2 normalized fluorescence
CCGGCTATTACGTGGTATTAATAGCTAAGATTACTATATCGACG	0.323 log2 normalized fluorescence
CCGGCATACACTTGGTATTAATAGCTAAGATTACTATATCGACG	0.425 log2 normalized fluorescence
CCGGCACACACGTGGTATTAATAGCTAAGATTACTATATCGACG	0.804 log2 normalized fluorescence
CCGGCCGCCACGTAGTATTAATAGCTAAGATTACTATATCGACG	0.312 log2 normalized fluorescence
CCGGCTGAGGCGAAGTATTAATAGCTAAGATTACTATATCGACG	0.0114 log2 normalized fluorescence
CCGGCTGAGTACGGGTATTAATAGCTAAGATTACTATATCGACG	-0.0173 log2 normalized fluorescence
CCGGCTGACACGTGCATTTAATAGCTAAGATTACTATATCGACG	0.894 log2 normalized fluorescence
CCGGCTGACCCCGTGTATTAATAGCTAAGATTACTATATCGACG	0.42 log2 normalized fluorescence

Sequence	binding signal
CCGGCTGAGGTAATGTATTAATAGCTAAGATTACTATATCGACG	0.138 log2 normalized fluorescence
CCGGCATTCACGTGGTATTAATAGCTAAGATTACTATATCGACG	0.958 log2 normalized fluorescence
CCGGCTGACGACACGTATTAATAGCTAAGATTACTATATCGACG	0.2 log2 normalized fluorescence
CCGGCTGACAGCAAGTATTAATAGCTAAGATTACTATATCGACG	0.286 log2 normalized fluorescence
CCGGCTGAGGGTAGGTATTAATAGCTAAGATTACTATATCGACG	0.0237 log2 normalized fluorescence
CCGGCTGAAGTTCAGTATTAATAGCTAAGATTACTATATCGACG	0.0781 log2 normalized fluorescence
CCGGCTCACACGTGGTTTTAATAGCTAAGATTACTATATCGACG	0.78 log2 normalized fluorescence
CCGGCTGACACGTGGATTTAATAGCTAAGATTACTATATCGACG	0.893 log2 normalized fluorescence
CCGGCTGACACGTGGACTTAATAGCTAAGATTACTATATCGACG	0.734 log2 normalized fluorescence
CCGGCTGACTCGTGGCATTAATAGCTAAGATTACTATATCGACG	0.584 log2 normalized fluorescence
CCGGCGGTCACGTGGTATTAATAGCTAAGATTACTATATCGACG	0.805 log2 normalized fluorescence
CCGGCAAATACGTGGTATTAATAGCTAAGATTACTATATCGACG	0.556 log2 normalized fluorescence
CCGGCAATCTAGTCTACTTAATAGCTAAGATTACTATATCGACG	0.0163 log2 normalized fluorescence
CCGGCTGACGGACAGTATTAATAGCTAAGATTACTATATCGACG	0.124 log2 normalized fluorescence
CCGGCTGGCACGTGGCATTAATAGCTAAGATTACTATATCGACG	0.721 log2 normalized fluorescence
CCGGCTGAACGGTTGTATTAATAGCTAAGATTACTATATCGACG	0.123 log2 normalized fluorescence
CCGGCTGACACGTGTCCTTAATAGCTAAGATTACTATATCGACG	0.926 log2 normalized fluorescence
CCGGCAAACACGATGTTTTAATAGCTAAGATTACTATATCGACG	0.827 log2 normalized fluorescence
CCGGCTGACACGTGCTTTTAATAGCTAAGATTACTATATCGACG	0.771 log2 normalized fluorescence
